# The list is not random: actives were taken first. Their share in the collection is about 7.5%.
# Rab9 prom act: activators of Rab9 promoter; Huh7 Rab9 promoter-luciferase reporter, luminescence, 24 h; Potency, µM (highest dose often 9.22 µM), usual class: activators; hit rate 2.8% among 320,000; also: nearly all actives have a fitted effect of over 60% in size
#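 Luciferase signal after 10 min detection reagent at ambient indicates Rab9 promoter upregulation; stably transfected Huh7 cells were treated 24 h with compound in DMSO at 37 °C, 5% CO2.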
# ELG1 genotoxic: induces genotoxicity in HEK293T cells with luciferase-tagged ELG1; HEK293T ELG1-luciferase reporter, luminescence, 16 h; Potency, µM (doses to about 46 µM), actives largely listed as activators; hit rate 1.3% among 330,000; AID 504466; also: nearly all actives have a fitted effect of over 60% in size
#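 Luminescence read-out: rising ELG1-luciferase signal, reflecting elevated ELG1 protein under genetic stress, flags genotoxic compounds. Cells were treated for 16 hr at 37 °C before ONE-Glo detection.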
# FLuc counter: firefly luciferase modulation, counter-screen for miR-21 project; purified FLuc, Km substrates, luminescence inhibition; hit rate 6.9% among 360,000; Potency, µM (highest dose often 57.5 µM), usual class: inhibitors; AID 588342; also: nearly all actives have a fitted effect of over 55% in size
# Target sequence (P08659 whole entry, looked up): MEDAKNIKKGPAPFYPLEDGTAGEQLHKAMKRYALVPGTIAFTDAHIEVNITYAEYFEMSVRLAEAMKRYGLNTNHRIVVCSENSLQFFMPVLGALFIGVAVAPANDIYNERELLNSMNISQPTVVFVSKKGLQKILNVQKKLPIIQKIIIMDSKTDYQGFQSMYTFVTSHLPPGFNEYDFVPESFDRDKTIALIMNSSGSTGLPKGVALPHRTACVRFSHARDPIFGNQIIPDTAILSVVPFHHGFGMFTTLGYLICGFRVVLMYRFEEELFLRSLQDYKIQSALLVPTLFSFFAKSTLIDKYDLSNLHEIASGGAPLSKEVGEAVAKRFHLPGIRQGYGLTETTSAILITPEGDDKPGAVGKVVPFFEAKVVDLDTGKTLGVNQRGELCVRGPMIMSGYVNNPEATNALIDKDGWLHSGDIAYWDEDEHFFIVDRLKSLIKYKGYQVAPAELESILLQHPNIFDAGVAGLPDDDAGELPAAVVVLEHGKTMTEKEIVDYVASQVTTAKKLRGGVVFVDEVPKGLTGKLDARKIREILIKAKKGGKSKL
#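 Purified P. pyralis luciferase (10nM final) with 10uM D-luciferin and 10uM ATP (Km levels) in 50mM Tris acetate pH 7.5, 10mM Mg acetate, 0.01% Tween-20, 0.05% BSA; qHTS 6-point titration, ~60 µM downward; luminescence read.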
# NPC1 promoter act: activates the NPC1 promoter; hit rate 2.4% among 320,000; Huh7 NPC1 promoter luciferase reporter, 24 h; Potency, µM (series often up to 9.22 µM), usual class: activators; also: nearly all actives have a fitted effect of over 60% in size
#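 Huh7 reporter cells (NPC1 promoter driving luciferase) are dosed with compound for 24 h at 37 °C, 5% CO2; luciferase detection reagent is then added and luminescence measured after 10 min at ambient temperature.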
# SMN2 splice up: SMN2 splice variant enhancement | HEK293 SMN2-luciferase splicing reporter, luminescence, 30-36 h | Potency, µM (titrated, usually from 46.1 µM), usual class: activators | hit rate 2.8% among 210,000 | AID 1458; also: nearly all actives have a fitted effect of over 55% in size
#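 HEK293 cells carry an SMN2 minigene-luciferase reporter in which exon 7 inclusion puts luciferase in frame. Cells were seeded at 2000 cells/well, attached for 10-12 hours, then exposed to compounds for 30-36 hours at 37C before ONE-Glo luminescence.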
# Luc counter: Kinase-Glo luciferase inhibition (counter-screen) | Q27757 | Kinase-Glo luciferase, ATP luminescence, 8 min | Potency, µM (series often up to 38.3 µM), actives largely listed as inhibitors | hit rate 0.28% among 200,000 | AID 1379; also: nearly all actives have a fitted effect of over 60% in size
#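 Luminescence was the read-out, taken after 8-minute incubation at ambient temperature. Luciferase turned over luciferin with 10 uM ATP in imidazole pH 7.2 buffer containing KCl, MgCl2, Tween 20 and BSA.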
# Hits are given with their value; - = inactive; ? = inconclusive; . = not tested or not shown; [ ] = another dose, or the depositor's remark. Calls follow the shape of the dose curve; as a rule, active = well fitted curve in the direction sought with a large enough effect; inconclusive = small, poorly fitted or top-dose-only effect, or another doubt; inactive = no such curve, though single readings can be large; an effect the other way counts as inactive or inconclusive.
SMILES,Rab9 prom act,ELG1 genotoxic,FLuc counter,NPC1 promoter act,SMN2 splice up,Luc counter
O=C(Nc1ccc2c(c1)OCO2)c1ccc(Br)o1,2.8µM,18µM,24µM,2.5µM,11µM,-
COc1cc(OC)cc(C(=O)N[C@H](C(=O)OCC(=O)N2CCc3ccccc32)C(C)C)c1,-,-,15.1µM,-,-,-
COc1cccc(C2CC(=O)Nc3c2c(=O)n(C)c2ncnn32)c1OC (stereo not given),.,.,-,.,-,.
CCc1ccc(C(=O)/C=C/Nc2ccc(S(=O)(=O)Nc3onc(C)c3C)cc2)cc1,?,-,10.7µM,-,-,-
O=C(COC(=O)c1cccc(C(=O)OCC(=O)c2ccc(Br)cc2)n1)c1ccc(Br)cc1,-,-,?,-,-,-
Cc1cc2ncn(CCOc3ccccc3)c2cc1C,3.5µM,?,17µM,?,-,-
COc1cccc(-c2nnc(NC(=O)C3CCCCC3)o2)c1,-,?,-,-,-,-
COc1ccccc1CC(=O)Nc1ccc2c(c1)OC1(CCCC1)O2,.,-,.,.,.,.
O=C(O)c1ccccc1SCC(=O)N1CCc2ccccc21,?,-,21µM,?,-,-
O=C(Nc1scc(-c2ccccc2)c1C(=O)O)c1ccc(F)cc1,?,-,12µM,-,.,.
COc1ccc(OC(=O)NCCc2ccccc2)cc1,3.5µM,?,15µM,4µM,.,.
COc1cc(/C=C(\NC(=O)c2ccccc2)C(=O)N2CC3CC(C2)c2cccc(=O)n2C3)cc(OC)c1OC (stereo not given),-,-,-,-,.,.
Fc1ccccc1COc1ccc(/C=N/n2cnnc2)cc1,-,-,-,-,-,-
COc1ccc(/C=C2\SC(=S)N(CC(=O)N3CCN(C)CC3)C2=O)cc1,-,-,10.7µM,-,.,.
NCCNC(=S)S,.,.,.,.,-[9.22 µM],-[7.66 µM]
Cc1c(NC(=O)c2ccc3c(c2)C(=O)N(CC2CCCO2)C3=O)cccc1C(=O)O (stereo not given),-,-,15.1µM,-,-,-
Cc1cc(C)c(S(=O)(=O)OC[C@H]2C=CC[C@@H](CCC[C@H]3O[C@H](C(=O)OC(C)C)CC[C@@H]3C)O2)c(C)c1,.,.,.,.,-,-
C=C(C)CNC(=S)Nc1nc2c(cc1C(=O)OCC)CCCC2,?,?,13µM,?,4.5µM,-
O=C(CSc1ccc(-c2ccccc2)nn1)c1ccccc1,?,?,16.9µM,?,?,-
COCCNC(=S)N1CCC(NC(=O)c2ccco2)CC1,-,-,-,-,.,-
COc1ccc(C2=C/C(=C\c3ccccc3OC(C)=O)C(=O)O2)cc1,-,-,?,-,.,.
CCOc1ccc2nc(NC(=O)CN3C(=O)C4CCCCC4C3=O)sc2c1 (stereo not given),-,-,6µM,-,.,.
Cc1cc(C)c(S(=O)(=O)Nc2ccc(-c3ccc(N4CCCCCC4)nn3)cc2)cc1C,.,.,-,.,.,.
COc1cc(OC)c(NC(=O)Cn2c(=O)nc(-c3ccccc3)c3ccccc32)cc1Cl,.,.,-,.,-,.
COc1ccc2cnn(-c3ccc(OC(F)(F)Cl)cc3)c(=O)c2c1OC,-,-,-,-,.,.
SMILES,Rab9 prom act,ELG1 genotoxic,FLuc counter,NPC1 promoter act,SMN2 splice up,Luc counter
Cc1ccc(C)c(Nc2nn3c(=O)c4ccc(C(=O)NCc5cccs5)cc4nc3s2)c1,.,.,-,.,.,.
O=S1(=O)C=C(Sc2nc3ccccc3s2)c2ccccc21,-,-,2.69µM,-,-,-
COCCNC(=O)CSc1nc(-c2ccccc2)[nH]c1-c1ccc(OC)cc1,.,.,-,.,-,.
CCn1nc(C(=O)Nc2ccc(S(=O)(=O)Nc3nccs3)cc2)c2ccccc2c1=O,-,-,-,-,14µM,-
O=[N+]([O-])c1cc(-c2nc(-c3ccccn3)no2)ccc1NCc1ccccc1,.,.,-,.,.,.
Cc1cc(C)c(C#N)c(SCc2ccc(C(=O)O)cc2)n1,-,-,-,-,.,.
CCn1cc(-c2cc(C(=O)O)c3ccccc3n2)c(C)n1,-,-,9.5µM,-,-,-
Cn1c(CCNC(=O)c2ccco2)nc2cc(NC(=O)c3ccccc3)ccc21,?,-,17µM,?,.,.
Cc1noc(C)c1NC(=O)Nc1cccc2c1O[C@H](CN(C)C(=O)Nc1ccc3c(c1)OCO3)[C@@H](C)CN([C@H](C)CO)C2=O,.,-,.,.,.,.
COc1ccc(/C=N/Nc2nnc(Cc3ccccc3)c(=O)[nH]2)cc1OC,-,-,1.7µM,?,.,.
CS(=O)(=O)N1CCN(c2ccc(NC(=O)c3ccc([N+](=O)[O-])o3)cc2)CC1,2.2µM,?,-,?,.,.
O=C(CCSc1ccccc1)NCCSCc1ccccc1,-,-,21µM,-,-,-
CCN(CC)CCNC(=O)C(=O)Nc1cc2c3c(c1)CCC(=O)N3CCC2,-,-,-,-,.,.
O=C(NC12CC3CC(CC(C3)C1)C2)c1ccc(N2CCNCC2)c([N+](=O)[O-])c1,-,-,-,-,.,.
Cc1noc(NS(=O)(=O)c2ccc(N/C=C/C(=O)c3ccc(F)cc3)cc2)c1C,-,-,21.3µM,-,-,-
COC(=O)c1ccccc1O,.,.,.,.,-,.
CC(Sc1ccc(S(=O)(=O)N2CCN(C)CC2)cn1)C(=O)NC1(C#N)CCCCC1 (stereo not given),-,-,-,-,.,.
CC(=O)/C(N=Nc1cc(C)ccc1O)=C(\C)O,-,-,-,-,.,-
Cc1ccc(C(=O)N2CCc3cc(CNC(=O)c4ccccc4F)ccc32)cc1,.,.,19µM,.,.,.
CCOc1ccc(C(=O)NCCc2sc3nc(-c4ccc(Cl)cc4)nn3c2C)cc1OCC,.,.,-,.,.,.
O=C(Nc1ccc2c(c1)OCO2)C(=O)c1c[nH]c2ccccc12,0.708µM,1.83µM,0.675µM,0.398µM,.,.
COc1cc(/C=N/NC(=O)C(N)=O)ccc1OC(=O)c1cccs1,-,-,-,-,-,-
CCC1CCCCN1C(=O)CSc1nnc(-c2cccc(Cl)c2)o1 (stereo not given),-,18µM,?,-,?,-
CCN(CC)CCCN(C(=O)c1cccc(C)c1)c1nc(-c2ccc(OC)cc2)cs1,-,-,-,-,.,.
O=C(CN1CCN(c2ccccc2O)CC1)Nc1cccnc1Cl,-,-,-,-,-,-
CCCCOc1ccc(CSc2nncn2N)cc1,?,?,?,?,-,-
Cc1cc(C)c(NC(=O)CSc2nc3ccccc3nc2N2CCCCC2)c(C)c1,.,.,-,.,-,.
COc1ccc(-c2n(Cc3ccccc3)c3ccccc3[n+]2Cc2ccccc2)cc1,-,-,-,-,-,-
CC(C)Oc1ccc(-c2nc(NCC3CCCO3)c3ccccc3n2)cc1 (stereo not given),-,-,9.53µM,-,.,.
O=C(Nc1ccc2[nH]ncc2c1)c1ccccc1,3.2µM,?,13µM,2.8µM,.,.

# High-throughput results as filed in PubChem BioAssay.
